Screening results (PubChem)
Shown are actives, neighbours in structure and some others; about 0.65% of the full set was active somewhere.
NS1 function inh: influenza NS1 inhibition; hit rate 0.4% among 270,000; AID 2326; Potency, µM (series often up to 46.1 µM), inactives show at the highest dose activity, positive = more growth; also: potency is read from the fitted curve at half-maximal effect; actives are rising curves; nearly all actives have a fitted effect of over 50% in size
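Growth recovery, yeast-based: influenza A NS1 expressed in S. cerevisiae causes slow growth, and suppressors are detected by OD600. The parent strain without NS1 is used as positive control.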
SARS PLP yeast: SARS-CoV PLP inhibition in yeast | S. cerevisiae expressing SARS-CoV PLpro, growth rescue | Potency, µM (series often up to 32.9 µM), for inactives: at the top dose activity, positive = growth rescue, actives largely listed as activators | hit rate 0.19% among 330,000 | AID 485353; also: potency is read from the fitted curve at half-maximal effect; 0% is about no effect; nearly all actives have a fitted effect of over 55% in size
AMA1-RON2 inh: disrupts binding of P. falciparum AMA1 to RON2; AlphaScreen AMA1-biotinylated RON2 peptide binding; Potency, µM (highest dose often 58.2 µM), without a hit: at the highest dose activity change, negative = inhibition, most hits filed as inhibitors; hit rate 0.2% among 360,000; AID 720542; active = well fitted inhibition curve with a large enough effect; inconclusive = small, poorly fitted or top-dose-only effect; inactive = no such curve, though single readings can be large or run the other way;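 also: potency is read from the fitted curve at half-maximal effect; 0% = vehicle wells and -100% = peptide control; nearly all actives have a fitted effect of over 45% in size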
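AMA1 (3D7) with his tag at 25 nM final met compounds first, then biotinylated RON2 peptide at 25 nM; detection used donor plus acceptor beads, 10 µg/mL apiece, read by AlphaScreen after 30 min at room temperature.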
Flu NS1 inh: influenza NS1 function inhibition validation; shares compounds with NS1 function inh; influenza NS1 function cell assay, 15-point titration; activity change, negative = inhibition, % at 32.9 µM; 1,400 tested, under 10 active; AID 492980; also: 0% is about no effect
Flu PR8 replic: influenza NS1 inhibitors: inhibition of influenza A/PR/8/34 replication; virus titer (log TCID50), log10 TCID50 at 5 µM; hit rate 30% among 95; MDCK infected influenza A/PR/8/34, virus titer TCID50; active compounds read low; AID 504647; shares compounds with NS1 function inh; call rule not given here
* marks the source's active call; other numbers are inactive results; ? = inconclusive; nt = not tested or not shown; [ ] = another dose, or the depositor's remark. Unless noted, calls follow the shape of the full dose curve.

SMILES	NS1 function inh	SARS PLP yeast	AMA1-RON2 inh	Flu NS1 inh	others
O=C(OCC(=O)N1CCCc2ccccc21)c1ccc(S(=O)(=O)C(F)F)cc1	nt	-3%	0%	nt
COc1ccc(-n2cnnc2SCC(=O)c2ccc(S(=O)(=O)N3CCOCC3)cc2)cc1	1.8µM*	4%	-1%	0
COc1ccc(/C=C2/C(=O)NC(=O)N(c3ccccc3)C2=O)cc1CN1C(=O)c2ccccc2C1=O	-3%	1%	-1%	nt
COc1cc(NC(=O)CSc2nc3ccccc3n2-c2ccccc2)c(C)cc1[N+](=O)[O-]	22µM*	13%	-23%	-4	Flu PR8 replic=7.7
Cc1nc(-c2ccc(Cl)cc2)sc1C1(C)CC(c2c(Cl)cccc2Cl)=NO1 (configuration not stated)	10µM*	0%	-2%	18
CC(=O)Nc1ccc(N(C(=O)Cc2cccs2)C(C(=O)NC2CCCC2)c2ccncc2)cc1 (configuration not stated)	-7%	0%	-16%	nt
Cc1[nH]c2ccc(C(=O)NCc3ccccn3)cc2c1C	-4%	-17%	53%	nt
O=C(NCc1cccnc1)C1CCCN(S(=O)(=O)c2ccccc2)C1 (configuration not stated)	1.6µM*	11%	1%	2
COc1ccc(Cc2c(O)nc(SCC(=O)N3CCOCC3)[nH]c2=O)cc1	1%	-1%	-15%	nt
O=C1/C(=C/c2cccnc2)Oc2cc(OS(=O)(=O)c3ccc(Cl)cc3)ccc21	3.5µM*	9%	1%	31
COCCNC(=O)CCc1ccc(S(=O)(=O)Nc2ccc(C)cc2)cc1	16µM*	-6%	5%	-21
O=C1[C@H]2[C@H]3C=C[C@@H](C4[C@H]3[C@@H]3C(=O)N(CN5CCSCC5)C(=O)[C@H]43)[C@H]2C(=O)N1CN1CCSCC1 (some centres not stated)	5%	nt	nt	nt
COc1cc(/C=N/n2c(-c3ccc4c(c3)NC(=O)CO4)csc2=Nc2cccc(C)c2)ccc1O	11µM*	-1%	2%	28	Flu PR8 replic=8.3
Cn1cccc1Cc1nnc(SCC(=O)Nc2ccccc2F)n1CCc1ccccc1	7.1µM*	-11%	-1%	-4
O=C(Nc1ccccc1)Nc1ccc(-n2ccc(C(F)(F)F)n2)cc1	0%	-1%	-4%	nt
Cc1cccc(C)c1-n1cccc1/C=C1\SC(=S)N(c2cccc(C(=O)O)c2)C1=O	nt	-27%	-7%	nt
NC(Cc1cc(O)c(O)cc1O)C(=O)O (configuration not stated)	8.9µM*	1%	nt	-14
CCCCC[C@]12Cc3cc(OC)c(OC)cc3C(O1)c1c(cc(C)n(-c3ccccc3)c1=O)O2	14%	9%[6.58 µM]	nt	nt
Cn1ccc2c(-c3ccc(F)cc3)cc3c(c21)C1CCC3C1 (configuration not stated)	nt	nt	-28%	nt
N#Cc1c(NC(=O)c2ccc(-c3ccccc3[N+](=O)[O-])o2)sc2c1CCCC2	?	-1%	-4%	-17
O=C(COc1ccccc1Cl)N1CCN(c2ccc([N+](=O)[O-])c(N3CCCCC3)c2)CC1	?	9%	-7%	-17
O=C(Nc1ccc2c(c1)OCCO2)C(C1CC1)n1c(=O)c(-c2ccccc2)nc2ccccc21 (configuration not stated)	nt	nt	-20%	nt
O=C(N/N=C/c1ccncc1)c1cccs1	-11%	-1%	12%	nt
COc1ccccc1Nc1nc(N)nc(CSC(=S)N2CC(C)CC(C)C2)n1 (configuration not stated)	10µM*	65%	9%[2.32 µM]	?
CC(C)n1cc(CN2CCCC(CO)(Cc3cccc(Cl)c3)C2)cn1 (configuration not stated)	0%	0%	13%	nt
SMILES	NS1 function inh	SARS PLP yeast	AMA1-RON2 inh	Flu NS1 inh	others
COc1cc2oc(=O)ccc2cc1[C@@H](O)[C@@H]1OC(C)(C)OC1(C)C	nt	0%	-1%	nt
Oc1c([C@H](Nc2ccccn2)c2ccccc2)ccc2cccnc12	-40%	nt	nt	nt
Cc1ccc(S(=O)(=O)N2CCN(C(=O)COC(=O)CCOc3ccccc3C)CC2)c(C)c1	nt	-2%	0%	nt
COc1ccccc1-n1c(SCC(=O)N2CCOCC2)nc(O)c(Cc2ccccc2)c1=O	?	1%	29%	13
Cc1cc(Nc2ccc(F)cc2F)n2nc(C)nc2n1	13µM*	7%	-4%	-27
CCOC(=O)c1ccc(NC(=O)c2nc[nH]c2C(=O)NC[C@H](C)O)cc1	nt	nt	122%	nt
CC1CCc2c(sc(NC(=O)c3ccc(-c4ccccc4[N+](=O)[O-])o3)c2C#N)C1 (configuration not stated)	1%	6%	0%	nt
CCC(=O)c1ccc(N2CCN(C(=O)c3ccccc3F)CC2)c(F)c1	nt	-1%	7%	nt
CCCCN(C(=O)CCOc1ccc(OCC)cc1)c1c(N)n(Cc2ccccc2)c(=O)[nH]c1=O	nt	nt	-13%	nt
Clc1ccc(N2CCN(c3ncnc4c3oc3ccccc34)CC2)cc1	?	-5%	2%	-3
COc1ccc2nc(NC(=O)C3CCN(C(=O)c4ccco4)CC3)sc2c1	-14%	-1%	2%	nt
CC1Oc2ccccc2N(CC(=O)N2CCCc3ccccc32)C1=O (configuration not stated)	-11%	10%	-3%	nt
Cc1nc(C)c(-c2nnc(-c3ccc(C(C)(C)C)cc3)o2)cc1C(=O)NN	10µM*	15%	74%	29
COc1ccc(-c2ccc(/C=N/NC(=O)Cc3nnc(N)s3)o2)cc1Cl	11%	0%	62%	nt
CCS(=O)(=O)N1CCN(c2ccc([N+](=O)[O-])c(NCc3cccnc3)c2)CC1	1%	-1%	-3%	nt
CC(C)(C)C1CCc2sc(-c3nnc(CCl)o3)cc2C1 (configuration not stated)	nt	4%	68%	nt
O=C(NCc1cccnc1)C1CCCN(S(=O)(=O)c2ccc(Cl)cc2)C1 (configuration not stated)	-11%	0%	9%	nt
CCN(CC)CCOC(=O)c1ccc(N/C=C(/C#N)c2nc(-c3cccc(OC)c3)cs2)cc1	-43%	-14%	-10%	nt
CN(C)c1nc(Oc2ccc(=O)[nH]n2)nc(N2CCOCC2)n1	11%	3%	1%	nt
COc1ccc(-n2cc(C(=O)Nc3cc([N+](=O)[O-])ccc3OC)c3ccccc3c2=O)cc1	22µM*	19%	-3%	9
O=C1/C(=C/c2cccnc2)Oc2cc(OS(=O)(=O)c3ccccc3)ccc21	?	1%	-19%	nt
CN1CCN(S(=O)(=O)c2ccc(-c3ccccc3)cc2)CC1	-2%	1%	24%	nt
COc1cccc(NC(=O)Nc2cccs2)c1	17%	-6%	24%	nt
CCCCC(=O)NC(c1ccc(Cl)cc1Cl)c1ccc2cccnc2c1O (configuration not stated)	-109%	?	109%	nt
